Source: PubChem BioAssay AID492992 (Johns Hopkins Ion Channel Center, 2010)
The whole screen tested about 4,900 compounds, of which about 2,100 (43%) were called active.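 How the source made its calls: active means thallium signal inhibited by more than 5 SD of the compound-free buffer control wells, on both duplicate plates; inactive means the rest.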 The set was probably picked from earlier hits. Only a sample is shown.

Target: Potassium channel subfamily K member 9 (Homo sapiens) (UniProt Q9NPC2)
Assay: KCNK9 potassium channel inhibitors, confirmation, HEK293 cells, thallium flux, duplicate (AID 492992);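 on inhibition: 0% = assay buffer control wells without compound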
Settings: FluxOR thallium flux fluorescence, at 10 µM; hits give high values

Sequence of Potassium channel subfamily K member 9 (Homo sapiens) (Q9NPC2 whole entry, looked up): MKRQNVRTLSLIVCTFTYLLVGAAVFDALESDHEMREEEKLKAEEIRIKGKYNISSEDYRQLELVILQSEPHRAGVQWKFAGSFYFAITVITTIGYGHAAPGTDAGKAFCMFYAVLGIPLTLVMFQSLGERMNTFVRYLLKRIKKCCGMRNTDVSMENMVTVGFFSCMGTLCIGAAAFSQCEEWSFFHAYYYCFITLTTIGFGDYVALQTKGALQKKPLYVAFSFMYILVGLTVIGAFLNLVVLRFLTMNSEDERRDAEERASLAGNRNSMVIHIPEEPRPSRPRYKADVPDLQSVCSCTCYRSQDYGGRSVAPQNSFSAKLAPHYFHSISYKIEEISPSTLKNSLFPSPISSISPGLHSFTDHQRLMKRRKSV

Row | SMILES | inhibition
1 | CC(C)(C)C1CCC(C(=O)NCC(c2cccs2)N2CCOCC2)CC1 (centres undefined) | inactive
2 | Cc1[nH][nH]c(=O)c1C(c1ccc(-c2ccc(Cl)cc2)o1)c1c(C)[nH][nH]c1=O | inactive
3 | CCCCC(=O)Nc1ccccc1N1CCN(c2ccc(F)cc2)CC1 | 69% (active)
4 | COc1cc(C(CCN2CCN(c3ccccc3)CC2)c2c(OC)cc(OC)c3ccc(=O)oc23)cc(OC)c1OC (centres undefined) | inactive
5 | CCn1cnc2scc(-c3ccc(C)c(C)c3)c2c1=O | inactive
6 | COc1ccc(C2CC(c3cccs3)=NN2c2ccccc2)cc1 (centres undefined) | 50% (active)
7 | FC(F)(F)c1cc(-c2ccco2)nc(NCc2ccc(Cl)cc2)n1 | inactive
8 | COc1ccc(C(CCN(Cc2ccc(OC)c(OC)c2)C(=O)CCl)c2ccccc2)cc1 (centres undefined) | 36% (active)
9 | Cc1cc(OC(C)C(=O)Nc2ccc(S(=O)(=O)Nc3onc(C)c3C)cc2)cc(C)c1Cl (centres undefined) | inactive
10 | CCOC(=O)c1c(NC(=O)CCCN2CCOCC2)sc2c1CC(C)(C)OC2 | inactive
11 | COc1ccc(-c2oc(/N=C/N3CCCC3)c(C#N)c2-c2ccc(OC)cc2)cc1 | inactive
12 | Cc1ccc(NC(=O)c2cc([N+](=O)[O-])ccc2Cl)c(O)c1 | 58.5% (active)
13 | CCc1ccccc1NC(=O)/C(=C/c1ccccc1)c1ccccc1 | 37.5% (active)
14 | CCN(C(=O)COc1ccc(C(=O)c2ccccc2)cc1)c1ccccc1 | 40% (active)
15 | COc1cccc(NC(=S)N(CCc2c(C)[nH]c3ccccc23)Cc2ccco2)c1 | 59% (active)
16 | O=C(Oc1ccc(Br)cc1C(=S)N1CCOCC1)c1cccc([N+](=O)[O-])c1 | 50% (active)
17 | N#Cc1nc(Cc2cccc3ccccc23)oc1NCc1ccc2c(c1)OCO2 | 45% (active)
18 | O=C(NC1Cc2ccccc2C1)c1cc(COc2cccc(C(F)(F)F)c2)on1 | inactive
19 | CCOC(=O)CSc1nc2c(sc(=S)n2CCc2ccccc2)c(=O)n1Cc1ccco1 | 29.5% (active)
20 | COc1ccc(NC(=O)CN(C)CC(=O)Nc2cccc(C(F)(F)F)c2)cc1 | 44.5% (active)
21 | O=C1CC(NNc2ccccc2)C(=O)N1c1cccc(Cl)c1 (centres undefined) | inactive
22 | CCOc1ccccc1NC(=O)C1CCCN(S(=O)(=O)c2ccccc2)C1 (centres undefined) | inactive
23 | COc1ccc(-c2noc(CSc3ccc(C)cc3)n2)cc1 | inactive
24 | CC(C)C(=O)Nc1cccc(NC(=S)NC(=O)C(c2ccccc2)c2ccccc2)c1 | 52% (active)
25 | COC(=O)c1cc(NC2c3ccccc3C(=O)N2c2ccc(Cl)cn2)cc(C(=O)OC)c1 (centres undefined) | 29.5% (active)

Row | SMILES | inhibition
26 | O=C(COC(=O)/C(=C/c1cccs1)c1cccs1)NCc1ccccc1Cl | 29% (active)
27 | COc1ccc(C(=O)C2CCCN(Cc3ccc4nonc4c3)C2)c(C)c1 (centres undefined) | inactive
28 | O=C(Nc1ccc(Cl)c(Cl)c1)N1CC=C(c2ccccc2)CC1 | 30% (active)
29 | CCCCCC(O)c1cccc(OCc2ccc3ccccc3n2)c1 (centres undefined) | 74.5% (active)
30 | COc1ccc(C(=O)C2CCCN(C(=O)c3ccc(OC)o3)C2)c(C)c1 (centres undefined) | inactive
31 | CCCC1=Nc2cc(C(=O)NCc3ccco3)ccc2Sc2ccccc21 | 31.5% (active)
32 | COc1ccc(Nc2ncnc3sc(-c4ccccc4)cc23)c(OC)c1 | 33.5% (active)
33 | CCCCNC(=S)N/N=C1\CCCCc2ccccc21 | inactive
34 | O=C(Nc1ccc2c(c1)CCC2)c1cccc(S(=O)(=O)Nc2ccccc2Cl)c1 | inactive
35 | COc1cccc(OC)c1C(=O)Nc1sc2c(c1C(N)=O)CCCC2 | 33% (active)
36 | O=C(COC(=O)c1c2c(nc3ccccc13)CCCC2)c1ccc(Br)s1 | inactive
37 | O=S(=O)(c1ccc(F)cc1)N1CCN(Cc2ccccc2C(F)(F)F)CC1 | inactive
38 | O=C1c2ccccc2C2=Nc3ccccc3SC(c3ccccc3F)C12 (centres undefined) | 50% (active)
39 | O=C1/C(=C/c2ccc3c(c2)OCO3)CCC/C1=C\c1ccc2c(c1)OCO2 | inactive
40 | Cc1ccccc1CSCCNC(=O)c1ccc(N(C)S(=O)(=O)c2ccccc2)cc1 | inactive
41 | CCCN1C(=O)C(Cc2nc3ccccc3c(=O)n2-c2ccccc2)c2cc(C)ccc21 (centres undefined) | 47% (active)
42 | CC1=C/C(=N\OS(=O)(=O)c2ccccc2)C=CC1=O | inactive
43 | CCOC(=O)c1cc2sccc2n1Cc1ccc(C#N)cc1 | 65% (active)
44 | COC(C(=O)Nc1ccc(S(=O)(=O)Nc2ccc(C)c(C)c2)cc1)c1ccccc1 (centres undefined) | inactive
45 | CC1(C)CC(=O)CC2(C1)NCC(c1ccccc1Cl)c1c2[nH]c2ccccc12 (centres undefined) | 66.5% (active)
46 | Cc1ccc(C)c(NC(=S)NNC(=S)Nc2ccc(C(C)C)cc2)c1 | inactive
47 | CC(C)(C)SCCSC1=CC(=O)CC(c2ccccc2)C1 (centres undefined) | inactive
48 | Cc1ccc(C(=O)/C=C/c2c(C)nn(-c3ccccc3)c2Cl)cc1 | inactive
49 | Clc1cccc(-c2nc3nc4ccccc4nc3n2Cc2ccco2)c1 | 32% (active)
50 | COc1ccccc1NC(=O)CSc1nc2sc(C)c(C)c2c(=O)n1Cc1ccco1 | 48.5% (active)

Row | SMILES | inhibition
51 | COc1cc(Cl)ccc1OCc1cc(C(=O)N2CC[C@@H]3CCCC[C@H]3C2)no1 | inactive
52 | CCC(C)(C)n1nnnc1C(c1cccs1)N1CCN(c2nc3ccccc3s2)CC1 (centres undefined) | 39% (active)
53 | Cc1ccc(C2=NN(C)c3nc4ccccc4n3C2)cc1 | inactive
54 | Clc1ccc(CSc2nnc(/C=C/c3ccccc3)o2)c(Cl)c1 | inactive
55 | O=C(NNc1ccccc1Cl)C(O)(c1cccc(C(F)(F)F)c1)c1cccc(C(F)(F)F)c1 | 44% (active)
56 | COCCNc1cc(-c2ccccc2)nc2cc(-c3cccc(F)c3)nn12 | 53.5% (active)
57 | O=C(Nc1ccc(Oc2ccccc2)cc1)c1ccco1 | 50.5% (active)
58 | Cc1ccc(CN(N=Nc2nonc2N)c2nonc2N)c(C)c1 | 68.5% (active)
59 | CCCCn1ccnc1C(=O)c1cccc(S(=O)(=O)N2c3ccccc3CC2C)c1 (centres undefined) | 62% (active)
60 | CCCCCCCCn1c2c(c(=N)c3c1CCC3)CCCC2 | 62.5% (active)
61 | Cc1cccc(C(=O)Nc2ccccc2N2CCN(c3ccc(F)cc3)CC2)c1 | 40% (active)
62 | CCOc1ccc(CN(Cc2ccco2)C(c2cccs2)c2nnnn2C(C)(C)C)cc1 (centres undefined) | 60.5% (active)
63 | COc1ccc2c(c1)C(c1cccs1)=NNC(c1cccnc1)=N2 | 43% (active)
64 | COc1cc(C2CC(=O)N3CN(Cc4ccccc4)CSC3=C2C#N)ccc1OCc1ccccc1 (centres undefined) | inactive
65 | O=C(Nc1nnc(SCc2ccc(Cl)cc2Cl)s1)C1COc2ccccc2O1 (centres undefined) | inactive
66 | O=C(Nn1c(SCc2ccc([N+](=O)[O-])cc2)nc2ccccc2c1=O)c1ccc(F)cc1 | 65% (active)
67 | CC(Oc1ccc2ccccc2c1)C(=O)NNC(=S)NC(=O)c1ccco1 (centres undefined) | inactive
68 | CCOc1cccc(OCCCOc2cccc3cccnc23)c1 | inactive
69 | COc1ccc(C2CC(c3cccs3)=Nc3ccccc3S2)cc1OC (centres undefined) | 40.5% (active)
70 | COc1cccc2cc(C(C)N(CCCN3CCOCC3)C(=O)Nc3ccc(Cl)cc3)oc12 (centres undefined) | 42.5% (active)
71 | Cc1cc(C)cc(NC(=O)CSCc2cnn(-c3ccccc3)c2-n2cccc2)c1 | inactive
72 | CCCCOC(=O)CCCc1ccc([N+](=O)[O-])cc1[N+](=O)[O-] | inactive
73 | Clc1ccc(COn2c(-c3ccc(Cl)cc3Cl)nc3ncccc32)cc1 | 41% (active)
74 | Cc1cc(Cl)ccc1C(=O)C1CCCN(C(=O)CCN2CCCO2)C1 (centres undefined) | inactive
75 | CN(CCC(=O)Nc1cc(S(=O)(=O)N(C)C)ccc1Cl)CC(=O)Nc1ccc(F)cc1 | 51.5% (active)

Row | SMILES | inhibition
76 | Cc1ccnc(N2CCN(C(=O)CSc3nc4ccccc4nc3N3CCCCC3)CC2)c1 | inactive
77 | O=C1N=C2SCCN2/C1=C\c1c(Cl)cccc1Cl | inactive
78 | COc1cccc2sc(NNC(=O)c3nc4ccccc4s3)nc12 | inactive
79 | CCOc1ccccc1NC(=O)C12CC3CC(C1)CC(c1ccc(C)cc1)(C3)C2 | inactive
80 | CC1=NN(c2cccc(Cl)c2)C(=O)C12CC(C)=C(C)CS2 (centres undefined) | 45.5% (active)
81 | Cc1ccc2c(c1)N(C(=O)CCC(=O)N1CCc3ccccc3C1)CCO2 | inactive
82 | COCCN(C(=S)Nc1cccc(Cl)c1C)C(C)c1ccco1 (centres undefined) | inactive
83 | Cc1cccc(NC(=O)CN2CCCN(S(=O)(=O)c3ccc(Br)s3)CC2)c1 | inactive
84 | CCCCN(CC)C(=O)C1CCCN(S(=O)(=O)c2cccc3nsnc23)C1 (centres undefined) | inactive
85 | COc1cccc(COc2ccc(N(C)S(=O)(=O)c3ccccc3)cc2)c1 | 50% (active)
86 | CC1=CC(C)(C)N(C(=O)CSc2nnc(-c3ccccc3)o2)c2ccc(C)cc21 | inactive
87 | O=[N+]([O-])c1ccc(N2CCN(CC(O)COc3ccccc3)CC2)cc1 (centres undefined) | inactive
88 | CCCCN(Cc1ccccc1)C(=O)C1CCN(Cc2sccc2C)CC1 | inactive
89 | COc1ccc(/C=C2\CCc3ccccc3C2=O)c(OC)c1OC | inactive
90 | CCOC(=O)N1CCN(C(=O)COc2ccc3oc4c(c3c2)CCCC4)CC1 | inactive
91 | O=C(OCC(=O)N(CCc1ccccc1)Cc1ccccc1)c1ccccc1[N+](=O)[O-] | 58.5% (active)
92 | COc1cc(NC(=S)NCCSc2ccc(C)cc2)cc(OC)c1 | 27% (active)
93 | O=C(Cc1ccccc1)n1nc(-c2ccccc2)nc1NCc1ccco1 | inactive
94 | O=C(C[C@H]1C(=O)N(c2ccc(F)c(F)c2)C[C@@H]1Cc1ccccc1)Nc1ccccc1 | 39% (active)
95 | Cc1ccccc1CSc1nnc(CCCCCNC(=O)OC(C)(C)C)o1 | inactive
96 | COc1cccc(-c2cc3nc4c(c(N5CCC6(CC5)OCCO6)n3n2)CCCC4)c1 | inactive
97 | Cc1ccc(-c2csc(NCCc3nc4cc(Cl)c(Cl)cc4n3CCOCCO)n2)cc1 | 54% (active)
98 | COc1ccc(-c2n[nH]c3c2CN(C(=O)c2ccc(F)cc2)CC3)cc1 | inactive
99 | CCOC(=O)[C@@H]1[C@H]2COc3ccc(Br)cc3[C@H]2N2C(=O)N(c3ccc(Cl)cc3)C(=O)[C@@]12C | 56.5% (active)
